What all share (assay): glycan array binding signal (z-score within array); higher = stronger binding
What all share (conditions): glycan notation: IUPAC condensed, linker removed

Assay [1] has as its target GlcNAc(b1-3)Gal(b1-4)GlcNAc(b1-2)Man(a1-3)[GlcNAc(b1-3)Gal(b1-4)GlcNAc(b1-2)Man(a1-6)]Man(b1-4)GlcNAc(b1-4)[Fuc(a1-6)]GlcNAc. The procedure, abridged:
(§1)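 Glycan array binding is given as a within-array Z-score, which can be read as non-binding when negative. The arrays, 3228 of them, came from the Consortium for Functional Glycomics database and were retained only where the protein sequence was available. Z-scores were averaged across arrays of the same protein sequence at different concentrations or buffers and across linkers.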

In assay [2] the target is GlcNAc(b1-3)Gal(b1-4)GlcNAc(b1-3)[GlcNAc(b1-3)Gal(b1-4)GlcNAc(b1-3)]GalNAc. The essentials: as §1
Assay [3] deals with GlcNAc(b1-3)Man. The procedure, abridged:
as §1

Assay [4] deals with GlcNAc(b1-4)GlcNAc(b1-4)GlcNAc(b1-4)GlcNAc(b1-4)GlcNAc. The essentials:
as §1

The target in assay [5] is Man(a1-2)Man(a1-2)Man(a1-3)Man. The essentials: as §1
For assay [6], the target named is Neu5Ac(a2-3)Gal(b1-3)GalNAc. The procedure, abridged: as §1
In assay [7] the target is Neu5Ac(a2-3)Gal(b1-4)Glc. The essentials: as §1
The target in assay [8] is Neu5Ac(a2-3)Gal(b1-4)GlcNAc(b1-3)Gal(b1-3)GlcNAc. The essentials:
as §1

Assay [9] addresses Neu5Ac(a2-3)Gal(b1-4)GlcNAc(b1-3)Gal(b1-4)GlcNAc(b1-3)GalNAc. The procedure, abridged: as §1
Assay [10] deals with Neu5Ac(a2-3)Gal(b1-4)[Fuc(a1-3)]GlcNAc(b1-3)GalNAc. The essentials:
as §1

The target in assay [11] is Neu5Ac(a2-3)GalNAc. The essentials:
as §1

Assay [12] deals with Neu5Ac(a2-6)GalNAc. The procedure, abridged: as §1
For assay [13], the target named is Neu5Ac(a2-8)Neu5Ac(a2-3)[Gal(b1-3)GalNAc(b1-4)]Gal(b1-4)Glc. The essentials: as §1
The target of assay [14] is Neu5Ac(a2-8)Neu5Gc(a2-3)Gal(b1-4)GlcNAc. The essentials: as §1
Assay [15] deals with Neu5Gc(a2-3)Gal(b1-3)[Fuc(a1-4)]GlcNAc. The procedure, abridged: as §1

About 410 targets per protein were measured; listed, in parts, are those with the strongest signals and a random draw of the rest.

B1: SP15308A-bot-339-19-339 (Bacteroides ovatus) (protein)
chain: ACNNEWEDEQYEQYISFKSPIPAGGEGVTDIYVRYKEDGKVTYRLPIVVSGSTTNTLDREVHIAVDKDTLETLNIERFSIHRPGLWYTALEEDKYDFPKTVHISAGSSVEQLNIDFNLQGIDMLEKWVLPLTIVDDPSYNYKSHPRKNYAKALLRVIPFNNYSGSYTSSAMKVYTYINGKPDTNARTANKRTGYVINDNTVFFYAGLISEDLDKEVREKYKINVHFNEDGTLHMEQGDPTNKMKFELIGTPTYSKTSVMDATRPYLERRYVQIMFEYDFEDFSYGGNGVDVIPIKYKVEGSMTLQRNINTQIPDEDQQIEW
As to B1, the “glycan array binding signal (z-score)” value in assay [1] is 0.083; in [2], 0.148; in assay [3], -0.188; in assay [4], -0.452; in assay [5], -0.468; in assay [6], 1.94. Besides, the “glycan array binding signal (z-score)” value was 0.997 in [7]; 0.117 in assay [8]; -0.51 in [9]; 1.76 in [10]; 0.234 in assay [11]; -0.36 in assay [12]. In addition, the entries for the “glycan array binding signal (z-score)” value in assay [13], in assay [14] and in assay [15] were -0.083, -0.21 and -0.412, respectively.
